# The campaign covered roughly 410,000 compounds. About 3,100 (0.76%) were called active. The sample holds actives, similar compounds and a random draw of the others, so the mix is not that of the screen. Unmarked numbers belong to inactive results. The call rests on the fitted dose curve; in most records, active means well fitted cell-killing curve with a large enough effect; inactive means no such curve, though single readings can be large or run the other way.
# Test: qHTS for Inhibitors of TGF-b: Cytotox Counterscreen
# Conditions: HepG2 CAGA-GFP viability, ATP luminescence, 18 h; series mostly up to 46.1 µM; activity change, negative = cytotoxicity: at the top concentration
# Outline: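 HepG2 CAGA-GFP cells (1000/well, DMEM with 1% FBS) received compound, then TGF-beta at 500 pg/mL final, and were incubated 18 hours at 37 degrees C. Viability was read by CellTiter-Glo luminescence. Media-only wells were set as complete cell-killing and DMSO as no toxicity.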
# Potency means the concentration at half of the fitted maximal effect.
SMILES,"activity change, negative = cytotoxicity",Potency
COc1cc2nc(C#Cc3nc4cc(OC)c(OC)cc4[nH]3)[nH]c2cc1OC,-56.3%,–
O=C(Cn1nc(Cc2cccnc2)c2ccccc2c1=O)N1CCN(c2ccccc2F)CC1,-35.2%,–
O=C(Cn1c(=O)n(-c2ccc(F)cc2)c(=O)c2sccc21)Nc1cccc(C(F)(F)F)c1,-27%,–
O=C(CSc1oc(-c2ccc(F)cc2)nc1S(=O)(=O)c1ccc(Br)cc1)NC1CCCCC1,2.9%,–
COc1ccc(N(CC(=O)Nc2cc(OC)cc(OC)c2)S(=O)(=O)c2c(C)n[nH]c2C)cc1,-6.14%,–
O=c1cc2nc(-c3ccccc3)nc(SCCOc3ccc(Cl)cc3)n2[nH]1,-2%,–
Cc1cc(C)c(NC(=O)CN2C(=O)c3cccnc3Oc3ccc(Cl)cc32)c(C)c1,4.94%,–
Cc1ccc(N(Cc2ccccc2O)C(=O)c2ccccc2F)cc1,-24.5%,–
Cc1c(CCO)sc[n+]1CC(=O)c1ccc2ccccc2c1,-31.7%,–
COc1cc(OC)c(C2C=C(C(=O)O)Nc3ncnn32)cc1OC (centres undefined),-5.04%,–
Cc1cccc(OCC(O)CN2CCN(S(=O)(=O)c3ccc(C)cc3C)CC2)c1 (centres undefined),-7.87%,–
CCCOc1ccc(N2CC(C(=O)Nc3ccccn3)CC2=O)cc1 (centres undefined),-3.04%,–
CC(=O)Nc1cccc(NC(=O)CSc2nccn2Cc2ccc3c(c2)OCO3)c1,-20%,–
C=COC(=O)N1CCN(/[N+]([O-])=N/Oc2ccc([N+](=O)[O-])cc2[N+](=O)[O-])CC1,-67.7%,–
COC(=O)c1sc(-c2ccc(C(C)(C)C)cc2)cc1NC(=O)/C=C/C(=O)O,–,7.08 µM (active)
O=C(O)c1c(Br)c(Br)c(Br)c(Br)c1C1c2ccc(O)cc2Oc2cc(O)ccc21,1.05%,–
CC(=O)OCC(NC(=O)C(Cc1ccccc1)NC(=O)OC(C)(C)C)C1OC(n2ccc(=O)[nH]c2=O)C(OC(C)=O)C1OC(C)=O (centres undefined),5.66%,–
CCCS(=O)(=O)Nc1cccc(-c2cn3ccsc3n2)c1,-12.9%,–
CCOc1ccc(OCC)c(NS(=O)(=O)c2ccc3[nH]c(=O)ccc3c2)c1,-16%,–
CCc1ccccc1N(C)C(=O)C1CCCN(c2ncnc3onc(-c4ccc(F)cc4)c23)C1 (centres undefined),1.08%,–
CCOC(=O)C1CCC(CN(Cc2ccc(OC)cc2)S(=O)(=O)c2ccc(F)c(C(=O)Nc3cc(C)ccc3C)c2)CC1 (centres undefined),-1.68%,–
C=CCNC(=S)N1CCN(CCN=Cc2c(C)[nH]n(-c3ccc([N+](=O)[O-])cc3)c2=O)CC1,-19%,–
C(=Nc1ccc(/C=C/c2ccnc3ccccc23)cc1)c1cc2c3c(c1)CCCN3CCC2,-21.8%,–
COC(=O)c1ccc(OCC(O)CN(CCO)CC(O)Cn2ccc3ccccc32)cc1 (centres undefined),-3.35%,–
Cc1ccc(Cn2c(CCCNC(=O)C3CCCCC3)nc3ccccc32)cc1,-24%,–

SMILES,"activity change, negative = cytotoxicity",Potency
CN1CCN(c2oc(-c3ccc(COc4ccc(Cl)cc4)o3)nc2C#N)CC1,-30%,–
O=C(O)C1CCC(CNS(=O)(=O)c2ccc(Br)cc2)CC1 (centres undefined),–,15.8 µM (active)
COc1ccc(CC(N)c2csc(NC(=O)NC(c3ccccc3)c3ccccc3)n2)cc1 (centres undefined),–,12.6 µM (active)
Cc1ccc(N2CC(NC(=O)Cc3cccs3)CC2=O)cc1 (centres undefined),6.69%,–
CN(C)C(CNC(=O)Cc1ccc([N+](=O)[O-])cc1)c1ccccc1 (centres undefined),-13.6%,–
NC(Cc1ccccc1)c1csc(Nc2cc(Oc3ccccc3)ncn2)n1 (centres undefined),–,31.6 µM (active)
CCCOc1cccc(C(=O)Nc2cccc(NC(=O)c3ccc(C(C)(C)C)cc3)c2)c1,3.52%,–
Cc1cccc2sc(N(CCCN(C)C)C(=O)CCS(=O)(=O)c3ccccc3)nc12,–,7.08 µM (active)
O=C(Nc1ccc(-c2nc3cc(NC(=O)c4ccccc4Cl)ccc3o2)cc1)c1ccccc1Cl,-42.5%,–
O=C(c1cccc(Br)c1)N1CCN(Cc2cc(=O)n3nc(-c4ccccc4)sc3n2)CC1,-18.3%,–
CCCSc1ncc(Cl)c(C(=O)Nc2c(C(=O)Nc3ccccc3)oc3ccccc23)n1,0.304%,–
CCOC(=O)c1ccc(NC(=O)c2nc(SCc3ccc(F)cc3)ncc2Cl)cc1,-13.4%,–
CC(C)(CNC(=O)Cc1ccc(Cl)cc1Cl)N1CCOCC1,4.49%,–
COc1ccc(-c2c(C#Cc3ccccc3)c3ccccc3n2C)cc1,0.571%,–
COc1ccc(-c2nc3cnccn3c2NC2CCCCC2)cc1-c1cccc(Cl)c1,–,12.6 µM (active)
Brc1ccc2c(c1)NC(c1cccnc1)=NC(c1ccccc1)=N2,-0.338%,–
Nc1ccc(/C=C/c2ccnc3ccccc23)c([N+](=O)[O-])c1,-3.67%,–
O=c1cc(-c2ccccc2)n2c(SCc3ccccc3)nnc2[nH]1,-7.93%,–
CN(C)c1ccc(/C=C/c2c3ccccc3nc3ccccc23)cc1,1.81%,–
CCOC(=O)Cn1c(=O)n(-c2ccccc2OC)c2nc(-c3cccc(F)c3)nc(C(N)=O)c21,0.0444%,–
COc1ccc(-c2nc(S(=O)(=O)c3ccccc3)c(N3CCCCC3)o2)cc1,-4.93%,–
CCCCOc1ccc(Cn2c(=O)oc3ccc(C)cc32)cc1OC,0.757%,–
COc1cccc(CNc2nc(NCc3ccccc3OC)nc3ccsc23)c1,–,11.2 µM (active)
O=C(NCc1nnnn1-c1ccc(Cl)cc1)c1ccc([N+](=O)[O-])o1,-116%,–
O=C(CC1Nc2ccccc2NC1=O)Nc1ccccc1 (centres undefined),–,12.6 µM (active)

SMILES,"activity change, negative = cytotoxicity",Potency
COc1ccc(-c2nc(CN3CCC(C(=O)NCc4ccccc4)CC3)c(C)o2)cc1OC,-2.01%,–
CC1=C(C(=O)Nc2ccccc2)C(c2ccc(C)cc2)n2nc(SCc3ccccc3C)nc2N1 (centres undefined),9.49%,–
CC(=O)Nc1c(C)nn(-c2ccccc2)c1N1CCC(C(=O)Nc2cc(Cl)ccc2C)CC1,-7.86%,–
NC(Cc1ccc(F)cc1)c1csc(Nc2nncc3ccccc23)n1 (centres undefined),–,15.8 µM (active)
CCOC(=O)N1CCc2c(sc3c2C(=O)NC(c2ccccc2F)N3)C1 (centres undefined),-25.8%,–
COc1ccc(/C=C/c2ccnc3ccccc23)cc1OC,-19.3%,–
CCOc1cccc2cc(-c3cn4c(n3)sc3cc(C)ccc34)c(=O)oc12,-0.0206%,–
Cc1onc(-c2ccc(F)cc2F)c1C(=O)Nc1cccc(C(F)(F)F)c1,-16.8%,–
Cc1nnc2n1N=C(c1ccc3c(c1)NC(=O)CO3)CS2,-0.995%,–
Cc1cc(NS(=O)(=O)c2ccc3oc(=O)c4ncn(C)c4c3c2)ccc1Br,–,11.2 µM (active)
Cc1nn(C)c2c1c(C(F)(F)F)cc(=O)n2C(C)C(=O)NCc1ccc(Cl)cc1 (centres undefined),-0.512%,–
Cc1cccc(NC(=O)CCn2c(=O)oc3ccccc32)c1,-6.99%,–
COc1cccc(CN(C)CC(O)COC(c2ccccc2)c2ccccc2C)c1 (centres undefined),-80.7%,–
Cc1ccc(CN2CCC(CNC(=O)c3cnn(-c4ccccc4Cl)c3C3CCN(C(=O)OC(C)(C)C)CC3)CC2)cc1,–,17.8 µM (active)
CN(NC(=O)c1ccccc1F)c1nc(C(F)(F)F)nc2ccccc12,-1.05%,–
Cc1ccc(CCNC(=O)Cn2c(-c3cccs3)cc3cc(F)ccc32)cc1,-1.63%,–
O=C(/C=C/Sc1ncn[nH]1)c1ccc(Cl)cc1,–,12.6 µM (active)
CCCn1c(NCc2ccc(N(CC)CC)cc2)nc2ccccc21,-55.2%,–
CCOCCCNC(=S)Nc1ccc2nc(N3CCN(CC)CC3)cc(C)c2c1,-13.3%,–
CCOc1n[nH]c(-c2ccccc2)n1,-32.4%,–
C/C(=N\NC(=O)CC(C)C)c1c(C(F)(F)F)[nH]n(-c2nc3ccccc3s2)c1=O,–,10 µM (active)
O=S(=O)(N1CCOCC1)N1CCN(c2ccccc2F)CC1,0.0503%,–
CCN(CC)CCNC(=O)Cn1ncc2c3ccccc3n(Cc3ccccc3C)c2c1=O,–,15.8 µM (active)
Cc1cc(C)c2sc(NC(=O)c3ccc(S(=O)(=O)N4CCCC4)cc3)nc2c1,-2.41%,–
N#Cc1ccc[n+](CC(=O)c2ccc(F)cc2)c1,1.22%,–

SMILES,"activity change, negative = cytotoxicity",Potency
O=C(N[C@@H]1C/C=C\C[C@@H](CC(=O)N(CCO)Cc2ccccc2)C(=O)N[C@H](Cc2ccccc2)COC1=O)OCC1c2ccccc2-c2ccccc21,-12.3%,–
CCc1nc2ccc(C(=O)N(C)CCN(C)C)cn2c1N(CC)CCOC,5.27%,–
CN(C)c1ccc(/C=C/c2sc3ccccc3[n+]2C)cc1,-41.5%,–
CCc1ccc(C(=O)CC2(O)C(=O)N(CCc3ccccc3)c3ccc(Br)cc32)cc1 (centres undefined),–,14.1 µM (active)
Oc1ccc(Cl)cc1C1C=C(c2ccc3c(c2)OCO3)NC(c2ccc(F)c(Br)c2)N1 (centres undefined),-91.6%,–
COC(=O)CC1Oc2ccccc2-n2cc(-c3ccccc3)nc21 (centres undefined),-5.42%,–
O=C(NCc1ccc(Cl)cc1)c1ccc2c(c1)nnn2C1CCCC1,-20%,–
COc1ccccc1CN1CCC(CNC(=O)c2cnn(-c3ccccc3Cl)c2C2CCN(C(=O)OC(C)(C)C)CC2)CC1,-60.3%,–
NC(N)=N/N=C/c1ccc(OCc2ccc(Cl)cc2Cl)cc1,–,14.1 µM (active)
Cc1cc(OC(C)C(=O)Nc2sc3c(c2C(N)=O)CCCC3)ccc1Cl (centres undefined),-2.1%,–
Cc1ccc(/C=N/NC(=O)COc2ccccc2-c2ccccc2)cc1,–,10 µM (active)
Cc1ccc2c(=O)c(C(=O)c3cccc(Cl)c3)cn(CC(=O)NCc3ccccc3)c2n1,-18.6%,–
Fc1ccc(-c2csc(-c3ccc(C4SCCS4)cc3)n2)cc1F,-2.96%,–
CCCCCCCCCCOC(=O)Cn1c(COc2cccc(OC)c2)[n+](C)c2ccccc21,–,20 µM (active)
Cc1ccccc1Cn1c2ccccc2c2cnn(CC(=O)NCc3ccco3)c(=O)c21,-11.1%,–
CCN(Cc1ccccc1)Cc1c(O)ccc2c(=O)c(-c3ccc(Cl)cc3Cl)coc12,–,inactive
O=C(C1CCC(Cn2c(=O)c3sccc3n(Cc3ccccc3F)c2=O)CC1)N1CCCCC1 (centres undefined),-6.6%,–
Cc1cccc(-c2nc(SCc3ccc(Br)cc3)n3[nH]c(=O)cc3n2)c1,0.961%,–
Cc1ccc2c(=O)c(C(=O)c3ccc(Cl)cc3)cn(CC(=O)NC3CCCCC3)c2n1,2.27%,–
COc1ccccc1NC(=O)C1=C(C)Nc2ncnn2C1c1sccc1C (centres undefined),-2.86%,–
COc1cc(/C=N/O)cc(Br)c1OS(=O)(=O)c1ccc(C)cc1,–,12.6 µM (active)
Cc1cccc(C)c1-n1ncc(C(=O)NCCCN2CCCCC2)c1C1CCN(C(=O)OC(C)(C)C)CC1,-1.11%,–
CSc1ncc(Cl)c(C(=O)Nc2ccc(S(=O)(=O)N3CCCC(C)C3)cc2)n1 (centres undefined),-5.61%,–
CNC[C@H](CC1CCCCC1)NC[C@H](NCCC1CCCC1)[C@H](C)O,–,15.8 µM (active)
